TGFb inhibitor – qHTS for Inhibitors of TGF-b. HepG2 CAGA-GFP TGF-b/SMAD3 reporter, GFP fluorescence, 18 h; TGF-beta stimulated, 500 pg/mL final. Potency, µM (highest dose often 46.1 µM), for inactives: at the highest dose activity, negative = inhibition, usual class: inhibitors. 1.2% of 410,000 active; also: % is scaled to controls: 0 for no effect and ±100 for the full control effect; nearly all actives have a fitted effect of over 65% in size
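Read-out: total well GFP (ex488/em500-530) summed from mean per-cell fluorescence. Cells: HEPG2 CAGA-GFP, 1% FBS DMEM, 18 h at 37 degrees C with 500 pg/mL final TGF-beta. Unstimulated wells served as the full-inhibition control; stimulated DMSO wells = 0%.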
ATXN viability – Viability Counterscreen for Primary qHTS for Inhibitors of ATXN expression | S2 cells (HEK-293 line with an ATXN2-luciferase reporter) viability, CellTiter-Fluor protease fluorescence, 24 h | Potency, µM (top dose mostly 56.7 µM), hits mostly cytotoxic | 0.49% of 400,000 active | AID 651635, 2014; also: nearly all actives have a fitted effect of over 40% in size
ATXN2 expr inh – Primary qHTS for Inhibitors of ATXN expression; HEK-293 ATXN2-luciferase reporter, luminescence, 24 h; Potency, µM (titrated, usually from 57 µM), for inactives: at the highest dose activity change, negative = inhibition, hits mostly inhibitors; 0.72% of 360,000 active; also: % is scaled to controls: 0 for no effect and ±100 for the full control effect; nearly all actives have a fitted effect of over 55% in size
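ATXN2-luciferase reporter cells (luciferase flanked by upstream and downstream ATXN2 gene portions) were treated 24 h at 37 °C with compounds at up to 57 uM. SteadyGlo luminescence gave expression; GF-AFC fluorescence gave viability.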
HepG2 tox – qHTS for Inhibitors of TGF-b: Cytotox Counterscreen; 0.76% of 410,000 active; AID 588856, 2011; HepG2 CAGA-GFP viability, ATP luminescence, 18 h; Potency, µM (series often up to 46.1 µM), for the others: at the highest dose activity change, negative = cytotoxicity, actives largely listed as cytotoxic
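HepG2 CAGA-GFP cells (1000/well, DMEM with 1% FBS) received compound, then TGF-beta at 500 pg/mL final, and were incubated 18 hours at 37 degrees C. Viability was read by CellTiter-Glo luminescence. Media-only wells were set as complete cell-killing and DMSO as no toxicity.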
HTT aggregate – qHTS Multiplex Assay to Identify Dual Action Probes in a Cell Model of Huntington: Aggregate Formation (GFP); Potency, µM (top dose mostly 46.1 µM), inactives show at the highest dose activity change, negative = inhibition, hits mostly inhibitors; AID 1688, 2009; 1.1% of 220,000 active; PC12 HttQ103-GFP aggregates, Acumen cytometry, 40 h; also: % is scaled to controls: 0 for no effect and ±100 for the full control effect; nearly all actives have a fitted effect of over 60% in size
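PC12 cells with ecdysone-inducible HTT exon1 Q103-GFP, induced by 100 nM tebufenozide, given compounds in a concentration series. GFP aggregates (1–25 um, 6 SD above background) counted in lysates by laser-scanning cytometry, 488 nm excitation.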
HTT ATP protect – qHTS Multiplex Assay to Identify Dual Action Probes in a Cell Model of Huntington: Cytoprotection (ATP); Potency, µM (series often up to 56.4 µM), for the others: cytoprotection (ATP increase), hits mostly activators; PC12 HTT-Q103 induced, cytoprotection, ATP luminescence, 40 h; 0.14% of 230,000 active; also: % of control where 0% means no effect; nearly all actives have a fitted effect of over 45% in size
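Rat PC12, Q103 Htt exon1-GFP fusion, ecdysone promoter; tebufenozide inducer 100 nM final; compound titration; qHTS, 1500 cells/well; ATPlite luminescent read.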
Active calls of the source: *; i = inactive; u = inconclusive; x = no result given; [ ] = another dose, or the depositor's remark. In the library only some 2.8% were active in any assay of this set; here they are far more common. Calls follow the shape of the dose curve; as a rule, active = well fitted curve in the direction sought with a large enough effect; inconclusive = small, poorly fitted or top-dose-only effect, or another doubt; inactive = no such curve, though single readings can be large; an effect the other way counts as inactive or inconclusive. Potency is read from the fitted curve at half-maximal effect.

SMILES | TGFb inhibitor | ATXN viability | ATXN2 expr inh | HepG2 tox | HTT aggregate | HTT ATP protect
Cc1ccc(CNC(=O)Cn2c(SCC(=O)Nc3ccc(F)cc3)nc3ccccc32)cc1 | u | u | u | 7.08µM* | x | x
O=C(CNC1=NCCS1)c1c[nH]c2ccccc12 | -2.1% | x | x | -11.6% | x | x
Cc1nn(Cc2c(F)c(F)c(F)c(F)c2F)c(C)c1NC(=O)c1ccc(COc2ccc(Cl)cc2Cl)o1 | u | i | 20µM* | -5.4% | u | x
Cc1ccc2nc(-c3ccc(F)cc3)c(Cc3cccc(Cl)c3)n2c1 | u | u | -9.8% | -41.6% | x | x
O=C(NCCO)c1cccc(-c2cnc3c(Nc4cccc(OC(F)(F)C(F)F)c4)nccn23)c1 | u | 31.6µM* | u | -58.1% | x | x
CCOC(=O)c1cc([N+](=O)[O-])cc([N+](=O)[O-])c1Sc1ncnc2nc[nH]c12 | 12.6µM* | x | u | -101.0% | x | x
Cc1ccc(Cc2c(C)nc3c(-c4ccccc4)c(C)[nH]n3c2=O)cc1 | u | u | 15.8µM* | -34.9% | x | x
CCCCCCn1c(SCC#N)nc2ccccc2c1=O | 12.1% | x | x | 15.3% | x | x
O=C(COC(=O)C(O)c1ccccc1)NC12CC3CC(CC(C3)C1)C2 (stereo unspecified) | 7.1% | i | -2.3% | 5.9% | 4.5% | 3.0%[10 µM]
CC(C)Oc1cc(F)ccc1-c1cc(C(=O)Nc2cccc(C(F)(F)F)c2)[nH]n1 | u | 28.2µM* | u | -38.2% | x | x
O=C(Nc1nnc(-c2ccc(F)cc2)o1)c1cc(Cl)sc1Cl | u | i | u | -27.7% | 11.2µM* | 7.0%[10 µM]
COc1c(Cl)cc(Cl)cc1/C=C/C(=O)c1ccc(NC(=O)c2cccs2)cc1 | u | 15.8µM* | 12.6µM* | -98.5% | -30.2% | -11.7%[10 µM]
CCN1C(C)=C(C(=O)OC)C(c2ccccc2)N2C(=O)[C@](O)(C(=O)OC)CC(C#N)=C12 (stereo partly specified) | x | x | x | x | x | -12.3%[10 µM]
COc1cc(C=O)cc(OC)c1[N+](=O)[O-] | -9.3% | x | x | 5.6% | x | x
COC(=O)[C@@]1(Cc2ccc(F)cc2)[C@@H]2C(=CC(=O)[C@H]2CC(=O)C(=O)N2CCCC2)CN1C(=O)c1ccccc1 | x | x | x | x | x | -31.7%
COc1cc(OC)c2ccc(=O)oc2c1C(CCN1CCOCC1)c1ccc2c(c1)OCO2 (stereo unspecified) | -20.4% | 8.91µM* | -7.8% | -26.8% | x | -47.4%
CN(C)CCNC(=O)c1ccc2c(c1)N(Cc1c(F)cccc1Cl)C(=O)c1ccccc1S2 | u | i | 22.4µM* | -66.8% | x | x
CC(C)CC(N)c1csc(Nc2ccc(C(=O)N(C)Cc3ccccc3)cn2)n1 (stereo unspecified) | u | 28.2µM* | 28.2µM* | -109.0% | x | x
CO/N=C(\C(=O)O)c1csc(NC(=O)CCl)n1 | x | i | 15.4% | x | x | x
CCN1CCN(c2cc(-c3ccc(F)cc3)c3c(n2)CCCCCC3)CC1 | x | u | -0.1%[25.6 µM] | x | x | x
Cn1c(Nc2ccc(C(F)(F)F)cc2)nc2cc(Oc3ccnc(-c4ncc(C(F)(F)F)[nH]4)c3)ccc21 | x | x | -19.0% | x | x | x
C=C1C(=O)[C@]23C[C@H]1CCC2[C@]1(C)CCC[C@@](C)(C(=O)O)C1C[C@@H]3O (stereo partly specified) | 2.51µM* | 7.08µM* | 3.55µM* | -87.3% | x | x
COC(=O)C1=C(C(=O)c2ccccc2)C(c2ccccc2)n2nnnc2N1 (stereo unspecified) | -1.0% | 20µM* | u | -18.6% | -7.3%[9.22 µM] | 0.3%
NC(=O)c1sc2nc3c(c(-c4cccs4)c2c1N)CCCC3 | x | x | x | x | x | 15.8µM*
CCOC(=O)N1CCC(Nc2nc3ccccc3nc2NS(=O)(=O)c2ccc(Cl)cc2)CC1 | -2.1% | i | 28.6% | -58.0% | 11.2µM* | -7.9%[0.074 µM]
Cc1ccc2c(=O)n3c(nc2c1)C(Cc1ccc(O)cc1)NC(=O)c1cc2ccccc2cc1-3 (stereo unspecified) | u | u | u | -31.8% | x | x
COC(=O)C1=C(C(=O)OC)[C@@H]2N(C)c3ccccc3[C@@]23C[C@@H](C(=O)OC)N(S(=O)(=O)c2ccc([N+](=O)[O-])cc2)C3=N1 | x | x | x | x | x | 7.6%[10 µM]
